From PubChem BioAssay AID1159580 (chemical genetic matrix, 2015)
Out of some 5,500 compounds screened, about 2,000 (36%) were called active. Another 18% or so got no clear call; they are omitted. No stated cut-off is given here; in the data, active means normalized growth mostly below about 0.91 (no sharp cut-off); inconclusive means no clear call, values can overlap the other calls; inactive means mostly above about 0.92. The list shows a part of the results.

Assay: chemical genetic growth profiling, strain panel (AID 1159580);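 further: tested at 20 µM; growth read once vehicle control cultures reached saturation at 30 °C; 1 = growth at the plate median or of vehicle wells; lower values mean less growth of the strain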
Settings: S. cerevisiae deletion strains, growth OD

Measured: normalized growth

O=C(/C=C(\O)c1ccccc1)c1ccccc1O
inactive: locus YBR021W, strain FUR4, hits give low values 0.939 | locus YDL005C, strain med2, hits give low values 0.941 | locus YDR195W, strain ref2 1.06 | locus YGL078C, strain dbp3, hits give low values 0.986 | locus YGR078C, strain PAC10, hits give low values 0.914 | locus YGR252W, strain gcn5, hits give low values 0.872 | locus YHR013C, strain ard1, hits give low values 0.865 | locus YHR094C, strain hxt1, hits give low values 0.935 | locus YIL125W, strain kgd1, hits give low values 0.98 | locus YJL115W, strain asf1, hits give low values 0.94 | locus YJL168C, strain set2, hits give low values 0.958
active: locus YAL021C, strain ccr4, hits give low values 0.843 | locus YAL026C, strain drs2, hits give low values 0.775 | locus YAL030W, strain snc1, hits give low values 0.827 | locus YBL061C, strain skt5, hits give low values 0.776 | locus YBR009C, strain hhf1, hits give low values 0.667 | locus YBR023C, strain chs3, hits give low values 0.778 | locus YBR171W, strain sec66, hits give low values 0.807 | locus YBR229C, strain ROT2, hits give low values 0.778 | locus YBR231C, strain swc5, hits give low values 0.65 | locus YBR279W, strain paf1, hits give low values 0.865 | locus YCL011C, strain gbp2, hits give low values 0.681 | locus YCL016C, strain dcc1, hits give low values 0.836 | locus YCL029C, strain bik1, hits give low values 0.593 | locus YCL061C, strain MRC1, hits give low values 0.812 | locus YCL069W, strain vba3, hits give low values 0.843 | locus YCR088W, strain abp1, hits give low values 0.877 | locus YDL035C, strain GPR1, hits give low values 0.791 | locus YDL040C, strain nat1, hits give low values 0.918 | locus YDL074C, strain BRE1, hits give low values 0.28 | locus YDL101C, strain DUN1, hits give low values 0.595 | locus YDL134C, strain PPH21, hits give low values 0.827 | locus YDL185W, strain tfp1, hits give low values 0.817 | locus YDL192W, strain arf1, hits give low values 0.776 | locus YDR001C, strain nth1, hits give low values 0.903 | locus YDR069C, strain doa4, hits give low values 0.701 | locus YDR101C, strain arx1, hits give low values 0.665 | locus YDR137W, strain rgp1, hits give low values 0.402 | locus YDR159W, strain sac3, hits give low values 0.682 | locus YDR162C, strain NBP2, hits give low values 0.794 | locus YDR297W, strain sur2, hits give low values 0.856 | locus YDR318W, strain mcm21, hits give low values 0.844 | locus YDR334W, strain swr1, hits give low values 0.687 | locus YDR335W, strain msn5, hits give low values 0.857 | locus YDR388W, hits give low values 0.736 | locus YDR392W, strain spt3, hits give low values 0.71 | locus YDR502C, strain sam2, hits give low values 0.845 | locus YEL003W, strain gim4, hits give low values 0.709 | locus YEL037C, strain rad23, hits give low values 0.868 | locus YEL061C, strain CIN8 (second series), hits give low values 0.903 | locus YEL061C, strain CIN8, hits give low values 0.826 | locus YER015W, strain faa2, hits give low values 0.685 | locus YER016W, strain bim1, hits give low values 0.88 | locus YER110C, hits give low values 0.787 | locus YER111C, strain swi4, hits give low values 0.871 | locus YER155C, strain BEM2 (second series), hits give low values 0.755 | locus YER155C, strain BEM2, hits give low values 0.413 | locus YER167W, strain BCK2, hits give low values 0.554 | locus YFR010W, strain ubp6, hits give low values 0.766 | locus YGL086W, strain mad1, hits give low values 0.794 | locus YGL167C, strain pmr1, hits give low values 0.895 | locus YGL173C, strain kem1, hits give low values 0.779 | locus YGL227W, strain vid30, hits give low values 0.906 | locus YGL240W, strain doc1, hits give low values 0.758 | locus YGL248W, strain PDE1, hits give low values 0.491 | locus YGL253W, strain hxk2, hits give low values 0.543 | locus YGR135W, strain pre9, hits give low values 0.836 | locus YHR027C, strain rpn1, hits give low values 0.637 | locus YHR030C, strain SLT2, hits give low values 0.854 | locus YHR079C, strain IRE1 (second series), hits give low values 0.554 | locus YHR129C, strain ARP1, hits give low values 0.527 | locus YHR142W, strain chs7, hits give low values 0.648 | locus YHR200W, strain rpn10, hits give low values 0.863 | locus YIL066C, strain RNR3, hits give low values 0.696 | locus YIL073C, strain SPO22, hits give low values 0.301 | locus YIR030C, strain dcg1, hits give low values 0.592 | locus YJL092W, strain hpr5, hits give low values 0.87 | locus YJL095W, strain BCK1 (second series), hits give low values 0.741 | locus YJL095W, strain BCK1, hits give low values 0.254 | locus YJL129C, strain trk1, hits give low values 0.741 | locus YJL134W, strain LCB3, hits give low values 0.908 | locus YJL154C, strain vps35, hits give low values 0.918 | locus YJL164C, strain tpk1, hits give low values 0.695 | locus YJL166W, strain qcr8, hits give low values 0.546
